Experiment [1] concerns the target Estrogen receptor (Homo sapiens) (UniProt P03372). The experiment is described as follows: qHTS assay to identify small molecule antagonists of the estrogen receptor alpha (ER-alpha) signaling pathway using the BG1 cell line in the presence of 0.1 nM 17-beta-estradiol (AID 1259244). Also: nearly all actives have a fitted effect of over 50% in size. Also: potency is read from the fitted curve at half-maximal effect. The procedure, abridged: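 Antagonist mode: compounds in DMSO are pinned onto VM7Luc4E2 reporter cells, 0.1 nM final 17beta-estradiol is added, and after 22 h at 37C luciferase luminescence is measured with ONE-Glo.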
In general terms: Quantitative high-throughput screening tests each substance at several concentrations.

The nature of experiment [2]: qHTS assay to identify small molecule HDAC inhibitors (AID 1259364).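 Also: wild-type HCT-116 cells with endogenous class I/II HDAC activity; top concentration of the series differs between compounds; nearly all actives have a fitted effect of over 45% in size.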 The procedure, abridged:
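Cells (HCT-116, wild type) are seeded at 1,500 per well, incubated overnight, treated with compound in DMSO for 2 hr, then developed with HDAC-Glo I/II reagent for 30 min at room temperature.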

Experiment [3] in a line: qHTS assay to identify small molecule HDAC inhibitors - cell viability counter screen (AID 1259365). Also: nearly all actives have a fitted effect of over 50% in size. Also: potency is read from the fitted curve at half-maximal effect. The procedure, abridged:
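After overnight seeding at 1,500 cells per well, wild-type HCT-116 cultures took up compounds in DMSO for 2hr at 37 C. Viable cell content came from luminescence with CellTiter-Glo.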

The nature of experiment [4]: qHTS assay to identify small molecule agonists of the sonic hedgehog signaling (Shh) pathway - cell viability counter screen (AID 1259366). Also: nearly all actives have a fitted effect of over 50% in size. Also: potency is read from the fitted curve at half-maximal effect. Put shortly:
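Same-well cytotoxicity read. Gli1-Luc reporter 3T3 cells; compounds 24hr, 37C/5% CO2; CellTiter-Fluor fluorescence.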

Experiment [5] is described as follows: qHTS assay to identify small molecule antagonists of the sonic hedgehog signaling (Shh) pathway - cell viability counter screen (AID 1259367). Also: nearly all actives have a fitted effect of over 55% in size. Also: potency is read from the fitted curve at half-maximal effect. The procedure, abridged:
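Fluorescence read-out (CellTiter-Fluor, 1 hr at 37C) taken after 23 hr compound treatment of 3T3 Gli1-Luc cells stimulated with conditioned medium. Cells were seeded at 2,000 per well and pre-incubated 4 hr.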

Experiment [6] in a line: qHTS assay to identify small molecule agonists of the sonic hedgehog signaling (Shh) pathway (AID 1259368; calls by dose curve;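 also: NIH/3T3-derived 3T3Gli1-Luc cells carrying a stable Gli1-driven firefly luciferase reporter; series mostly up to about 92 µM; nearly all actives have a fitted effect of over 15% in size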). Put shortly:
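Cells of a mouse NIH/3T3 clone stably expressing luciferase under the Gli1 transcriptional response element are exposed to test chemicals for 24 hr at 37 C. Pathway activation is detected as a rise in luminescence.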

Experiment [7] is described as follows: qHTS assay to identify small molecule antagonists of the sonic hedgehog signaling (Shh) pathway (AID 1259369; calls by dose curve; also: nearly all actives have a fitted effect of over 45% in size; also: potency is read from the fitted curve at half-maximal effect). The procedure, abridged: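 Cells are plated and held 4hr at 37 C, compounds (DMSO) are pinned in, conditioned medium is added to stimulate the pathway, and after 24hr luciferase reagent is added for 30min before luminescence is read.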
The nature of experiment [8]: qHTS assay to identify small molecule agonists of the androgen receptor (AR) signaling pathway in the presence of an antagonist - cell viability counter screen (AID 1259379). Also: nearly all actives have a fitted effect of over 25% in size. Also: potency is read from the fitted curve at half-maximal effect. The procedure, abridged: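 Cytotoxicity is assessed by CellTiter-Fluor in MDA-kb2 cells carrying an MMTV-driven luciferase reporter. Cells receive 3.0uM nilutamide plus compounds at 15 concentrations and incubate 16 hr at 37C without CO2 before fluorescence reading.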

Experiment [9] in a line: qHTS assay to identify small molecule agonists of the estrogen receptor beta (ER-beta) signaling pathway - cell viability counter screen (AID 1259380). Also: nearly all actives have a fitted effect of over 30% in size. Also: potency is read from the fitted curve at half-maximal effect. The procedure, abridged:
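Cytotoxicity is measured in parallel with the reporter screen: after 16 hr compound exposure at 37C and a 2 hr LiveBLAzer step, CellTiter-Glo is added to the same ER-beta-UAS-bla HEK293T wells and luminescence read after 30 min.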

Experiment [10] can be described thus: qHTS assay to identify small molecule antagonists of the estrogen receptor beta (ER-beta) signaling pathway - cell viability counter screen (AID 1259382). Also: nearly all actives have a fitted effect of over 55% in size. Also: potency is read from the fitted curve at half-maximal effect. Put shortly:
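Cytotoxicity counter screen multiplexed with the beta-lactamase antagonist assay: GripTite HEK293T ER-beta-bla cells were treated 16 hr with test chemicals in the presence of 1nM 17-beta-estradiol, and viability was measured by CellTiter-Glo.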

Experiment [11] can be described thus: qHTS assay to identify small molecule agonists or antagonists of the thyroid stimulating hormone receptor (TSHR) signaling pathway - wild type cell line counter screen (AID 1259384; calls by dose curve). The procedure, abridged:
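Wild-type Hek293 cells, 800/well, 18 h at 37C, then compound with Ro20-1724 for 30 min RT. cAMP by HTRF (cAMP-d2/anti-cAMP cryptate), 1 h RT, fluorescence read. 15 concentrations, triplicates.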

Experiment [12] addresses Thyrotropin receptor (Homo sapiens) (UniProt P16473). Put plainly: qHTS assay to identify small molecule antagonists of the thyroid stimulating hormone receptor (TSHR) signaling pathway (AID 1259385; calls by dose curve; also: nearly all actives have a fitted effect of over 20% in size; also: potency is read from the fitted curve at half-maximal effect). Put shortly:
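TSHR-HEK293 cells (800/well) plated 18 h, then compounds with Ro20-1724 and TSH at 1.5 ng/mL final, 30 min at room temperature. cAMP quantified by HTRF (cAMP-d2/anti-cAMP-cryptate, 1 h); 15 concentrations in triplicate.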

Experiment [13] in a line: qHTS assay to identify small molecule agonists of the estrogen receptor alpha (ER-alpha) signaling pathway in the presence of an antagonist - cell viability counter screen (AID 1259386).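 Also: cells exposed to compounds for 22 h at 37 °C before the viability read; nearly all actives have a fitted effect of over 30% in size.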 Also: potency is read from the fitted curve at half-maximal effect. The procedure, abridged:
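Cytotoxicity was measured in parallel with the ERE-luciferase agonist screen, in the same wells. The cells were VM7Luc4E2, which endogenously express ER-alpha, and treatment was with compounds plus 10.0nM ICI-182,780 for 22hr.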

The target in experiment [14] is Androgen receptor (Homo sapiens) (UniProt P10275). Put plainly: qHTS assay to identify small molecule agonists of the androgen receptor (AR) signaling pathway in the presence of an antagonist (AID 1259381; calls by dose curve; also: nearly all actives have a fitted effect of over 15% in size). The procedure, abridged: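 Agonist-mode confirmation screen: human MDA-kb2 cells stably expressing luciferase under an MMTV promoter bearing AR and GR response elements, co-treated with 3.0uM nilutamide (final). Luminescence measured after 16hr compound incubation.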

Experiment [15] has as its target Estrogen receptor (Homo sapiens) (UniProt P03372). Put plainly: qHTS assay to identify small molecule agonists of the estrogen receptor alpha (ER-alpha) signaling pathway in the presence of an antagonist (AID 1259383; calls by dose curve; also: top concentration of the series differs between compounds; nearly all actives have a fitted effect of over 15% in size). The procedure, abridged: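 Agonist-mode confirmation in the presence of the ER antagonist ICI-182,780 at 10.0nM final. Breast-derived VM7Luc4E2 reporter cells were exposed to compounds for 22hr, and ERE-driven luciferase was quantified by luminescence.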

The nature of experiment [16]: qHTS assay to identify small molecule phospholipidosis (PLD) inducers (AID 1259344; active = well fitted curve in the direction sought with a large enough effect; an effect the other way counts as inactive or inconclusive). Put shortly: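 Read-out is LipidTOX Red fluorescence (ex 595/em 615) imaged in HepG2 cells after 24 h compound exposure at 37 C, with Hoechst nuclear counterstain (ex 352/em 461) allowing per-cell normalisation.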
The target in experiment [17] is Estrogen receptor beta (Homo sapiens) (UniProt Q92731). Put plainly: qHTS assay to identify small molecule agonists of the estrogen receptor beta (ER-beta) signaling pathway (AID 1259377; active = well fitted activation curve with a large enough effect in the signal ratio in the repeat runs, not every such curve was filed as active; the % refers to the signal ratio). The procedure, abridged: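 Read-out: beta-lactamase FRET fluorescence. Cell line: ER-beta-UAS-bla HEK293T in 2% charcoal-stripped FBS. Exposure: 16 hr at 37C. Substrate step: 2 h at room temperature.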

Experiment [18] deals with Progesterone receptor (Homo sapiens) (UniProt P06401). The experiment is described as follows: qHTS assay to identify small molecule agonists of the progesterone receptor (PR) signaling pathway (AID 1346784; calls by dose curve; also: nearly all actives have a fitted effect of over 30% in size). Put shortly: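 Compounds were tested for PR agonism in HEK 293T cells bearing a beta-lactamase gene under UAS control. Treatment lasted 16 hr at 37C; signal came from fluorescence of a FRET substrate.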

Several values for one entry are separate records, joined by “and”; a condition that tells them apart may be missing. Identical values can stand only once. Records with an inconclusive call do not appear. Activity calls are given as the source filed them. Unless noted, calls follow the shape of the dose curve; as a rule, active = well fitted curve in the direction sought with a large enough effect in the repeat runs; inconclusive = weak or mixed curves; inactive = no such curve, though single readings can be large; an effect the other way counts as inactive or inconclusive.

Estrogen receptor beta (Homo sapiens), sequence (Q92731 whole entry, looked up): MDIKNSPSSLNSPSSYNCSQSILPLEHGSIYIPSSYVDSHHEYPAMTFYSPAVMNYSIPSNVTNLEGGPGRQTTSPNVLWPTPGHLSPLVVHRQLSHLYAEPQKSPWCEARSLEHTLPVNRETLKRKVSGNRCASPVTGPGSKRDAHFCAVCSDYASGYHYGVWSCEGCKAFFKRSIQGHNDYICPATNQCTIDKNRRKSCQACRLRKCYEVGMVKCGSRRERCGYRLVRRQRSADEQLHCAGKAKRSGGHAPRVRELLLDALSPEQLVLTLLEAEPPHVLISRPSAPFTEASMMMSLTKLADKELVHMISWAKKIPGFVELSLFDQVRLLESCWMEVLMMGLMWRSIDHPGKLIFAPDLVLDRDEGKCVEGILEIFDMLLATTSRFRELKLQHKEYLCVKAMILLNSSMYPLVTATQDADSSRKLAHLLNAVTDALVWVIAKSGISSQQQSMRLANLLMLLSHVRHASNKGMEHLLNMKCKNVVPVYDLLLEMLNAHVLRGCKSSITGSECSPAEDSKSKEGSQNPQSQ
Estrogen receptor (Homo sapiens), sequence (P03372 whole entry, looked up): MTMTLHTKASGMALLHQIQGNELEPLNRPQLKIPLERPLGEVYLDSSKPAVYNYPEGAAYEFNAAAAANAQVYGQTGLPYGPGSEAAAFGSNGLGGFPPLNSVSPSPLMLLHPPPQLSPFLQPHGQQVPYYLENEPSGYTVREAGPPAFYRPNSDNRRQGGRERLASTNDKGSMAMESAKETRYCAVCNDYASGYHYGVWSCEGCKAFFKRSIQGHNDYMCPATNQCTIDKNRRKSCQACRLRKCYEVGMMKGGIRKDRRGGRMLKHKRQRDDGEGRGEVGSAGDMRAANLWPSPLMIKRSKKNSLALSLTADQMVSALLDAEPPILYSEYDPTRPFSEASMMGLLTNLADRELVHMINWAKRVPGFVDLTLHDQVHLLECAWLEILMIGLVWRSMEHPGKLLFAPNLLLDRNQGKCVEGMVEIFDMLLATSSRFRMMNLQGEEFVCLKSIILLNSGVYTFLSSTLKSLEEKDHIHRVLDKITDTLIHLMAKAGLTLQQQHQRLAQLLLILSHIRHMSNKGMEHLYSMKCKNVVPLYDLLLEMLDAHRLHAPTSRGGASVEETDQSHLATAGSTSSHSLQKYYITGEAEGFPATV
Progesterone receptor (Homo sapiens), sequence (P06401 whole entry, looked up): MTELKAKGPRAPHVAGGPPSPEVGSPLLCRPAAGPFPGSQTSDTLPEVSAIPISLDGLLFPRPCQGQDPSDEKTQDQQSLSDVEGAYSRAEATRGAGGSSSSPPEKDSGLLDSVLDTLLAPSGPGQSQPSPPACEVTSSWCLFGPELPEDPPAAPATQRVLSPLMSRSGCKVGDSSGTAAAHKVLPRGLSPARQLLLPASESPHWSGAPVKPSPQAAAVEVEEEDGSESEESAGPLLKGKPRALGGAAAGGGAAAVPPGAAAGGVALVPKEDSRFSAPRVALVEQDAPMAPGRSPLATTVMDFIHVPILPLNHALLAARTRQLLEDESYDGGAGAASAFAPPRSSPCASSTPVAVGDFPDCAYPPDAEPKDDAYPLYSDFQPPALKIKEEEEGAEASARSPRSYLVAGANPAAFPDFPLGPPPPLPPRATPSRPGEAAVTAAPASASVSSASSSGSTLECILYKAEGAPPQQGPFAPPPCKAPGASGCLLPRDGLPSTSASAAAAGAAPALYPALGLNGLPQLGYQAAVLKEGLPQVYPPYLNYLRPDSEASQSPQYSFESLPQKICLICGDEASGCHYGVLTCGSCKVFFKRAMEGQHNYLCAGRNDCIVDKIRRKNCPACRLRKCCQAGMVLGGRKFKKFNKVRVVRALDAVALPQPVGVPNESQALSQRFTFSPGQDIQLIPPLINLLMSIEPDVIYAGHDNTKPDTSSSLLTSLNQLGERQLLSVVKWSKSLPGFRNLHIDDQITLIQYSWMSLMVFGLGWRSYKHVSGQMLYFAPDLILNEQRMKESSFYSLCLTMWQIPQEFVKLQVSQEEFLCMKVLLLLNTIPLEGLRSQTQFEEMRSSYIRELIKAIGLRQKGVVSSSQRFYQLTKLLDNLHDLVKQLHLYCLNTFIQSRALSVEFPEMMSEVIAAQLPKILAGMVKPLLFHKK
Thyrotropin receptor (Homo sapiens), sequence (P16473 whole entry, looked up): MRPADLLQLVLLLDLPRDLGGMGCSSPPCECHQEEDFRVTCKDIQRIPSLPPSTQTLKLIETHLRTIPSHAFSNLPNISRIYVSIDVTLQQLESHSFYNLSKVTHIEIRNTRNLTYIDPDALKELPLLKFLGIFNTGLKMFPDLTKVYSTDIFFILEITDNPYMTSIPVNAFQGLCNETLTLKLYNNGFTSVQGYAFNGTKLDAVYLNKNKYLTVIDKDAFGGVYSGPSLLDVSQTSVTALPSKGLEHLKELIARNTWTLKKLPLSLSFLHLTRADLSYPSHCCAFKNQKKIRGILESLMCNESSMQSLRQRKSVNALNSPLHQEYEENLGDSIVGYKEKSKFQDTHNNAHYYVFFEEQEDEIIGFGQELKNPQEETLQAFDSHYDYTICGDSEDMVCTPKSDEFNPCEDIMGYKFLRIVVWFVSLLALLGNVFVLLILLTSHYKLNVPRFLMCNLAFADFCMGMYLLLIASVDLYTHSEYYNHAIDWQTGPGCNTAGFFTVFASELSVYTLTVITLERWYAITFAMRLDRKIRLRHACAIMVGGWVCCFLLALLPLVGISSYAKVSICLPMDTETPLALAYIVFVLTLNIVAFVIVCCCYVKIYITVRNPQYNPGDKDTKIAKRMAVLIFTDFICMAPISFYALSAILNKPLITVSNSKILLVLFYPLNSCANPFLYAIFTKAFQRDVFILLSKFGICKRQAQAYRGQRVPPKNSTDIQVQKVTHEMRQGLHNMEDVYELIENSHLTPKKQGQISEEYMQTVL
Androgen receptor (Homo sapiens), sequence (P10275 whole entry, looked up): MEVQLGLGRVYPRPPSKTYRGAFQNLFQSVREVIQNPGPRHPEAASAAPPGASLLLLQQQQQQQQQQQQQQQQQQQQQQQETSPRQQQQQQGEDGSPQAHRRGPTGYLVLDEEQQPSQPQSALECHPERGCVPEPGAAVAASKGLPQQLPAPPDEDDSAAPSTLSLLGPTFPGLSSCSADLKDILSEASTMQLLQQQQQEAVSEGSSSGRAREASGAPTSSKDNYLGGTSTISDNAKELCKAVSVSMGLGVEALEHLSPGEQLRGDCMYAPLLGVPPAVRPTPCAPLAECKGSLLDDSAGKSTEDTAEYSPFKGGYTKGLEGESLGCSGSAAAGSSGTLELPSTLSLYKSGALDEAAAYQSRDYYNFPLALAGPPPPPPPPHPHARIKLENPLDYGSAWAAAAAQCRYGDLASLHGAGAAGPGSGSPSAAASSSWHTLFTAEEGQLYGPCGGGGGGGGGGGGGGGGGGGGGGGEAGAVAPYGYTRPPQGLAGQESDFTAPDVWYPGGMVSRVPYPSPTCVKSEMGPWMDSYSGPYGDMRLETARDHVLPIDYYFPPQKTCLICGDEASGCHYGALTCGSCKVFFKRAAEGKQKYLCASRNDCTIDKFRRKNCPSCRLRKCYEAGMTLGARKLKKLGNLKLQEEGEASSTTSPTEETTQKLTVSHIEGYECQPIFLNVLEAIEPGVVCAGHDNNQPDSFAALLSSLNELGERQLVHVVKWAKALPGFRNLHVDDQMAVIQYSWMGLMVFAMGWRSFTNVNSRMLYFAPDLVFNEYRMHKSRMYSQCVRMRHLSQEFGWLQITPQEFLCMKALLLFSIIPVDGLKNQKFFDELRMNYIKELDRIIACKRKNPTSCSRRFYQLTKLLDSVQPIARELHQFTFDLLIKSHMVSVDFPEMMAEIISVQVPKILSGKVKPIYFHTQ

In the case of `CCCCCCCC[N+](CCCCCCCC)(CCCCCCCC)CCCCCCCC`, the Potency is 2.16 µM (active) in experiment [1]; 61 µM (active) in experiment [3]; 17.2 µM (active) in experiment [4]; 27.3 µM (active) in experiment [5]; 0.768 µM (active) in experiment [7]; 17.2 µM (active) in [8]. Further, the Potency was 30.6 µM (active) in experiment [9], 21.6 µM (active) in experiment [10], 61 µM (active) in [12] and 12.2 µM (active) in experiment [13]. Besides, the Potency result in experiment [2] and in [6] was “inactive” each time. The result in experiment [11] was inactive.
`c1cc(C(c2ccc(OCC3CO3)cc2)c2ccc(OCC3CO3)cc2)ccc1OCC1CO1` (configuration not stated): the Potency entry in experiment [1], in experiment [2], in [3], in experiment [6], in experiment [8] and in [14] was “inactive” in each case. Moreover, the Potency entry in experiment [10], in [15] and in experiment [13] was “inactive” each time. Further, the Potency in [4] is 61.1 µM (active); in [7], 54.5 µM (active). In [11], the compound was called inactive.
For the compound `CCCC(c1cc(C(C)(C)C)c(O)cc1C)c1cc(C(C)(C)C)c(O)cc1C`, the Potency in experiment [1] was 27.6 µM (active); in experiment [3] it was 49.2 µM (active); in experiment [4], 22 µM (active); in experiment [5], 17.4 µM (active); in experiment [7] it was 13.9 µM (active); in experiment [8], 31 µM (active). Moreover, the values for the Potency in experiment [9], in experiment [10] and in [13] were 12.3 µM (active), 13.9 µM (active) and 61.9 µM (active), respectively. For the same compound, the Potency entry in [2] and in experiment [15] was “inactive” each time. The compound was called inactive in experiment [11].
Consider `CCCCC(CC)COP(=O)(O)OCC(CC)CCCC` (configuration not stated), for which the Potency entry in [1], in [2], in experiment [3], in experiment [6], in [7] and in experiment [15] was “inactive” throughout. Also, the Potency result in experiment [13] was “inactive”. Also, the Potency in [9] was 68.7 µM (active) and 7.7 µM (active); in experiment [10] it was 68.7 µM (active) and 68.6 µM (active).
For the compound `Cc1cccc2c1cc1ccc3cccc4ccc2c1c34`, the Potency result in [1], in [2], in experiment [3], in [4], in experiment [6] and in [7] was “inactive” throughout. Further, the Potency result in experiment [9], in experiment [10] and in [15] was “inactive” each time.
Regarding `Cc1ccc(-n2nc(C(C)(C)C)cc2NC(=O)Nc2ccc(OCCN3CCOCC3)c3ccccc23)cc1`, the Potency result in experiment [1], in experiment [16], in experiment [3], in experiment [5], in [6] and in [7] was “inactive” throughout. Also, the Potency entry in [17] and in experiment [10] was “inactive” each time. Moreover, in experiment [9], the Potency was 7.5 µM (active). Moreover, the outcome in experiment [11] was inactive.
With `Clc1ccc(C(Cn2ccnc2)OCc2ccc(Sc3ccccc3)cc2)c(Cl)c1` (configuration not stated), the Potency entry in experiment [1], in experiment [2], in experiment [3], in experiment [4], in experiment [5] and in experiment [6] was “inactive” each time. Further, the Potency result in experiment [17], in experiment [8], in experiment [9], in experiment [10], in experiment [15] and in [12] was “inactive” each time. For the same compound, the Potency entry in [13] and in experiment [18] was “inactive” in each case. For the same compound, in experiment [11], the outcome was inactive.
As for `CN(C)c1ccc(SC#N)cc1`, the Potency entry in experiment [1], in experiment [2], in [3], in experiment [4], in [6] and in [17] was “inactive” throughout. For the same compound, the Potency result in experiment [15], in [13] and in [18] was “inactive” in each case. For the same compound, the Potency in experiment [7] is 48.6 µM (active); in experiment [9], 54.5 µM (active). Further, the result in experiment [11] was inactive.
